Experimental findings from PMC5540273 (PLoS ONE, 2017) are described below.

The structures appear in SMILES notation.
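Further: KINOMEscan kinase panel screen.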

In this assay the test system is NEK9. The settings on record: concentration: 1 μM, replicates: in singlicate; n = 1.
For the compound `O=C(O)C(F)(F)F.O=C(O)C(F)(F)F.O=c1[nH]ccc2nc(N[C@@H]3CCCNC3)nc(Nc3ccc(S(=O)(=O)N4CCOCC4)cc3)c12` [GSK2177277], the “%Inh” value was 14%.
As for `COc1cc(Nc2nccc(N3CCC(NC(=O)c4cc5ccccc5s4)C3)n2)cc(OC)c1OC` (stereo not shown) [GSK1379760], the figure is 31%; as for `CN1CCN(Cc2cccc(-c3ccc4c(Nc5ccc(Oc6ccccc6)cc5)ccnc4c3)c2)CC1` [GW578342], 16%.
As for `Fc1ccc(-c2ncn(C3CCNCC3)c2-c2ccnc(Oc3ccc(-c4ccccc4)cc3)n2)cc1` [SB-245391], the figure is 7%.
Regarding `Cc1ccc(S(=O)(=O)Nc2ccc(Nc3nccc(Nc4cccc5[nH]ncc45)n3)cc2)cc1` [GSK581271], the “%Inh” value is on record as 11%.
Then `COC(=O)Nc1nc2ccc(Oc3ccc(NC(=O)Nc4cc(C(F)(F)F)ccc4F)cc3)cc2n1C.Cl` [GW692089], with 0%.
As for `O=C(Nc1n[nH]c2nc(-c3ccc(O)cc3)ccc12)C1CC1` [SB-710363], the figure is 0%; as for `CNC(=O)c1ccccc1Nc1nc(Nc2ccc(N3CCOCC3)cc2)ncc1Cl.Cl` [GSK1576028], 97.7%; as for `Cl.NC(=O)c1cccc(Nc2nccc(Nc3ccc(Oc4c(Cl)cccc4Cl)c(Cl)c3)n2)c1` [GW659009], 6%.
For the compound `COc1cc(Nc2nccc(-c3c(-c4cccc(NC(=O)c5c(F)cccc5F)c4)nn4ccccc34)n2)cc(OC)c1OC` [GSK323521], the “%Inh” value stood at 48%.
Then `Cn1cc(-c2ccc3c(c2)CCN3C(=O)Cc2cccc(F)c2)c2c(N)ncnc21` [GSK2603358], with 0%; and `Cc1cccc(Nc2nc(N[C@H]3CCNC3)ncc2C(N)=O)c1.Cl` [GSK2197149], with 0%; and `c1ccc(-c2n[nH]cc2Nc2ccnc3ccccc23)nc1` [GW694077], with 41%.
Turning to `CN(C)Cc1ccc(-c2ccc3c(Nc4ccc(Oc5ccccn5)cc4)ccnc3c2)o1` [GW567148], the “%Inh” value stood at 0%.
As for `CCS(=O)(=O)c1ccc(OC)c(Nc2nccc(-c3c(-c4cccc(NC(=O)c5c(F)cccc5F)c4)nn4ncccc34)n2)c1` [GSK326180], the figure is 10%; as for `COc1cccc(C2=C(Nc3ccc(Cl)c(C(=O)O)c3)C(=O)NC2=O)c1` [SB-390769], 0%; as for `COc1cccc(NC(=O)NC2CCN(c3ccnc(Nc4cc(OC)c(OC)c(OC)c4)n3)C2)c1` (stereo not shown) [GSK1379763], 40%.
As for `Cc1ccc(C)c(NC(=O)NC2CCN(c3ccnc(Nc4ccc(F)cc4)n3)C2)c1` (stereo not shown) [GSK1379720], the figure is 0%.
`Cc1ccc(F)c(C(=O)Nc2cccc(-c3nn4ccccc4c3-c3ccnc(Nc4cccc(F)c4)n3)c2)c1F` [GSK361061]: the “%Inh” value turned out to be 16%.
Then `Cc1occc1-c1ncc(OC[C@@H](N)Cc2c[nH]c3ccccc23)cc1-c1ccc2[nH]nc(C)c2c1.O=C(O)C(F)(F)F` [GSK682037], with 8%; and `COc1ccc(Nc2nccc(N3CCC(NC(=O)Nc4cccc(OC)c4)C3)n2)cc1` (stereo not shown) [GSK1379742], with 2%; and `CC(=O)N1CCN(c2ccc(Nc3nccc(-c4sc(C(C)C)nc4-c4cccc(NS(=O)(=O)c5cccc(Cl)c5)c4)n3)cn2)CC1` [GSK1660437], with 85%.
Then `Nc1ncnc2c1nc(-c1ccccc1)n2-c1ccccc1` [SKF-97293], with 0%; and `O=C(NC1CCN(c2ccnc(Nc3ccc(F)cc3)n2)C1)c1cc2ccccc2s1` (stereo not shown) [GSK1379716], with 17%; and `COc1cccc(C(=O)Nc2cccc(Oc3ccc4nc(NC(=O)C5CC5)cn4n3)c2)c1`, with 0%.
For the compound `Cl.Cl.NCC(C(=O)Nc1cc(Br)c(-c2ccnc3[nH]ccc23)s1)c1ccccc1` (stereo not shown) [GSK1269851], the “%Inh” value is recorded as 9%.
As for `Cn1cc(-c2ccc3c(c2)CCN3C(=O)Cc2cccc(Cl)c2)c2c(N)ncnc21` [GSK2606590], the figure is 18%.
For `COc1cc(Nc2ncc3c(C)nc(-c4cc5ccccc5[nH]4)n3n2)cc(OC)c1OC` [GW869516], the “%Inh” value was 90%.
Then `O=C(Nc1cccc(-c2nn3ccccc3c2-c2ccnc(Nc3cccc(F)c3)n2)c1)c1c(F)ccc(F)c1Cl` [GSK357952], with 19%; and `C[C@@H](Oc1cc(-n2cnc3cc(-c4ccnc(NCCS(C)(=O)=O)c4)ccc32)sc1C(N)=O)c1ccccc1Cl` [GSK907232], with 74%.
As for `COc1cccc(-c2ccc3c(NC(=O)C4CC4)n[nH]c3n2)c1` [SB-710903], the figure is 0%.
